# From PubChem BioAssay
# Methyltransferases: Primary Screen for Target Class Profiling of Small Molecule Inhibitors of Methyltransferases | actives 3.9% (n = 25,000) | AID 1745853, 2022 | purified enzyme, MTase-Glo SAH luminescence; active compounds read low | calls only at 40 µM; call rule not given here
#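 Each enzyme was assayed with SAM and its substrate. SAH formation detected by MTase-Glo luminescence; single-point 40 uM screen[…].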
# * = called active by the depositor; i = inactive; + = active, no number; ! = not active in a repeat. The sample as a whole holds a higher share of hits than the screen did. On the % scale 0 is the no-effect control and ±100 the full control effect.
SMILES,Methyltransferases
CC1=CC(=O)CC(C)(C)[C@H]1/C=C/C(CO)O[C@@H]1O[C@H](CO)[C@@H](O)[C@H](O)[C@H]1O (stereo partly drawn),i
Cc1nc(CCNC(=O)c2cnc(-c3cccnc3)nc2)cc(=O)[nH]1,i
CC(C)CCNC(=O)C1(C)Cn2c(cc3ccccc32)C(=O)N1CCCc1ccccc1 (stereo not drawn),i
c1ccc(-c2nc(C3CC3)no2)c(OC2CCNC2)c1 (stereo not drawn),i
CCCn1c(=O)c2ccccc2n2c(SCC(=O)Nc3ccc(OC)c(OC)c3)nnc12,i
CC1(C(=O)NC2CCCC2)Cn2c(ccc2-c2ccco2)C(=O)N1C1CC1 (stereo not drawn),i
Fc1ccccc1CN1CCNc2cnc(OCc3cccnc3)cc2C1,i
CC(C)(C)c1cc2n(n1)CC(C)(C(=O)NC1CCCCC1)N(Cc1ccccc1Cl)C2=O (stereo not drawn),i
CC1(C)CC[C@]2(C(=O)O[C@@H]3O[C@H](CO)[C@@H](O)[C@H](O)[C@H]3O)CC[C@]3(C)C(=CCC4[C@@]5(C)CC[C@H](O[C@@H]6O[C@H](C(=O)O)[C@@H](O)[C@H](O)[C@H]6O)C(C)(C)C5CC[C@]43C)C2C1 (stereo partly drawn),i
CC(=O)Nc1c2n(c3ccc(F)cc13)CC(C)(C(=O)NCCC(C)C)N(Cc1ccccc1)C2=O (stereo not drawn),i
CN(C)S(=O)(=O)c1ccc2c(c1)/C(=C/c1cc3c([nH]1)CCCC3)C(=O)N2,i
COc1ccc(O[C@@H]2O[C@H](CO)[C@@H](O)[C@H](O)[C@H]2O)cc1OC,i
CC1(C(=O)NC2CCCCCCC2)Cn2c(cc3sccc32)C(=O)N1CCN1CCOCC1 (stereo not drawn),i
CC1(C(=O)NC2CCCCC2)Cc2ccccc2C(=O)N1Cc1cccs1 (stereo not drawn),i
O=C(CCc1nnc2n(Cc3ccccc3)c(=O)c3ccccc3n12)N1CCN(c2cccc(Cl)c2)CC1,i
COc1ccc(NS(=O)(=O)c2ccc3c(c2)[C@H]2C=CC[C@H]2[C@@H](c2cccc(OC)c2OC)N3)cc1,i
COc1ccc(CCNC(=O)c2cc3n(n2)CC(C)(C(=O)NCc2ccc(F)cc2)N(C)C3=O)cc1OC (stereo not drawn),i
O=C1CC2(CCCC2)[C@H](O)C(=O)N1CCCCN1CCN(c2ncccn2)CC1,i
CC(C)(C)c1ccc(-c2nc3ccccc3[nH]2)cc1,+
CN1C(=O)c2cc(C(=O)NCc3ccco3)nn2CC1(C)C(=O)NC1CCCCC1 (stereo not drawn),i
CCOCCCN1C(=O)c2cc3c(OC)ccc(OC)c3n2CC1(C)C(=O)NC1CCCCC1 (stereo not drawn),i
CCCn1c(=O)c2ccc(C(=O)NC3CCCC3)cc2n2c(SCC(=O)c3ccc(F)cc3)nnc12,i
CCc1ccc(N2C(=O)c3cc4sccc4n3CC2(C)C(=O)NC2CCC(C)CC2)cc1 (stereo not drawn),i
COc1ccc2cc(CNc3ccc(C)cc3)c(=O)n(CC(=O)Nc3cccc(C(F)(F)F)c3)c2c1,+
C[C@H](Cc1ccc(O)c(O)c1)[C@@H](C)Cc1ccc(O)c(O)c1,+
SMILES,Methyltransferases
Cc1nc(N=Nc2cc(S(=O)(=O)O)c3cc([N+](=O)[O-])cc(S(=O)(=O)O)c3c2)c(COP(=O)(O)O)c(C=O)c1O,+
CC(C)=CC/C=C(\C)[C@H]1CC[C@]2(C)[C@@H]1[C@H](O)C[C@@H]1[C@@]3(C)CC[C@H](O)C(C)(C)[C@@H]3[C@@H](O[C@@H]3O[C@H](CO)[C@@H](O)[C@H](O)[C@H]3O)C[C@]12C,i
COc1ccc(/C=C/c2nc(NCCCN(C)C)c3ccccc3n2)cc1,+
CCOC(=O)c1cc2n(n1)CC(C)(C(=O)NCCC(C)C)N(CCCc1ccccc1)C2=O (stereo not drawn),i
O=C(O)c1cccc(CN2C(=O)/C(=C(\c3ccccc3)c3ccc(Cl)cc3)c3ccccc32)c1,+
O=C(/C=C/n1cnc(-c2cc(C(F)(F)F)cc(C(F)(F)F)c2)n1)NNc1cnccn1,i
N#Cc1ccc(COC[C@H]2O[C@@H](n3c(NCc4ccc(Cl)c(Cl)c4)nc4c(N)ncnc43)[C@H](O)[C@@H]2O)cc1,+
Cc1ccccc1NC(=O)Nc1ccc(CN2C(=O)N([C@@H](CC(C)C)C(=O)N[C@@H](CC(=O)O)c3ccccc3)C(=O)C2(C)C)cc1,i
CC1CCC(NC(=O)C2c3cccn3CC(=O)N2CCC2=CCCCC2)CC1 (stereo not drawn),i
CC(C)n1cc(-c2ccc(Oc3ccccc3)cc2)c2c(N)ncnc21,+
Cn1c(=O)c2ccc(C(=O)NC3CCCC3)cc2n2c(=O)n(CC(=O)Nc3cccc(Cl)c3)nc12,i
Nc1ccc(CCNc2ncnc3c2ncn3C2OC(CO)C(O)C2O)cc1 (stereo not drawn),i
Cc1cccc2c(C(=O)Nc3ccc4c(c3)C(=O)N(C)C3=NCCN34)cc(-c3ccccc3)nc12,i
CCc1nc2c(=O)n(CC(=O)N3CCN(c4cccc(C)c4C)CC3)nc(C)c2s1,i
Cc1cc2c(cc3n2CC(C)(C(=O)NC2CCCCCCC2)N(Cc2ccccc2F)C3=O)o1 (stereo not drawn),i
O=C([C@@H]1CCCN(c2ccc3[nH]c(C4(n5cc(Cl)cn5)CC4)nc3n2)C1)N1CCCC1,+
CCOC(=O)CNC(=O)N1Cc2c(sc3c2CCCC3)-n2cccc2C1c1cccc(OC)c1 (stereo not drawn),i
C=C[C@H]1[C@H](O[C@@H]2O[C@H](CO)[C@@H](O)[C@H](O)[C@H]2O)OC=C(C(=O)OC)[C@H]1C/C=C(/C=O)[C@@H]1C(C(=O)OC)=CO[C@@H](O[C@@H]2O[C@H](CO)[C@@H](O)[C@H](O)[C@H]2O)[C@@H]1C=C,+
CC1CCCCN1CCNC(=O)CCCc1nnc2n3nc(-c4ccccc4)nc3c3ccccc3n12 (stereo not drawn),i
Cc1ccc(N2C(=O)c3ccc(-c4ccco4)n3CC2(C)C(=O)NCc2ccc(Cl)cc2)cc1 (stereo not drawn),i
Cc1ccc(NC(=O)Cn2nc3n(C)c(=O)c4ccc(C(=O)NC5CCCC5)cc4n3c2=O)cc1,i
O=C(Nc1ccccc1-c1cn2c(CN3CCNCC3)csc2n1)c1cnc2ccccc2n1,+!
CC1=CC(=O)C2C(C)(C)CCC[C@]2(C)[C@H]1CO (stereo partly drawn),i
Cc1ccc(NC(=O)Cn2nc3n(CCc4ccccc4)c(=O)c4ccccc4n3c2=O)cc1C,i
O=S(=O)(c1ccccc1)N1CCC(F)(c2nc(-c3ccncc3)no2)CC1,i
SMILES,Methyltransferases
COc1cccc(NC(=O)c2cc3n(n2)CC(C)(C(=O)NC2CCCCCC2)N(C)C3=O)c1 (stereo not drawn),i
CCC(CC)Nc1ncnc2c1CN(C1CCC1)C(=O)CN2C,i
Cc1nc(C#Cc2ccnc(Cl)c2)c(C)n1-c1ccc(F)cc1,+
CC(C)Cn1c(=O)c2cc(F)ccc2n2c(SCc3ccccc3Cl)nnc12,i
Cn1cc(-c2cnc(Nc3cccnc3)c3c2CCO3)cn1,i
COC1C=C(C)C(O)(CO)C2(C)CCCC(C)(C)C12 (stereo not drawn),+
CCCn1c(=O)c2ccc(C(=O)NCC(C)C)cc2n2c(=O)n(C(C)C(=O)c3ccc(C)c(C)c3)nc12 (stereo not drawn),i
C/C=C(\C)C(=O)OC[C@H]1O[C@@H](O[C@H]2[C@@H](O[C@H]3O[C@H](COC(=O)/C(C)=C/C)[C@@H](O)[C@H](O)[C@H]3O[C@@H]3O[C@H](CO)[C@@H](O)[C@H](OC(=O)/C(C)=C/C)[C@H]3O)O[C@H](COC(=O)/C(C)=C/C)[C@@H](O)[C@@H]2O)[C@H](O)[C@@H](O)[C@@H]1O,i
CCOC(=O)c1cc2n(n1)CC(C)(C(=O)NC1CCCC1)N(Cc1cccc(F)c1)C2=O (stereo not drawn),i
COc1cccc(CSc2nnc3n(Cc4ccc(C)cc4)c(=O)c4ccccc4n23)c1,i
C=C1C(=O)O[C@@H]2[C@H]3C(C)=CC(=O)C3=C(C)[C@@H](OC(=O)/C(C)=C\C)[C@H](O)[C@@H]12,i
CC1CCCCC1NC(=O)C1(C)Cn2c(cc3sccc32)C(=O)N1Cc1ccc(F)cc1 (stereo not drawn),i
C=C1C(=O)OC[C@@H]1C/C=C(\C)CC1CC(C)C(=O)O1 (stereo partly drawn),+
CC(C)c1ccc(CC(=O)N2CCC[C@@H](c3cccc(OC(C)(C)C(=O)O)c3)C2)cc1,i
COc1ccccc1CNC(=O)C1c2c(n(C)c3ccccc23)SCC(=O)N1c1ccc(F)cc1F (stereo not drawn),i
